The structures appear in SMILES notation. About 79,000 compounds went through this panel and 15% of them were active in at least one assay; those are over-represented in the sample as a whole. Unmarked numbers belong to inactive results. Active and inactive are the calls of the source. Cut-off read from the data, not from the text of the source: active = growth inhibition above about 70%; inactive = the rest.

The nature of one assay: NCI Yeast Anticancer Drug Screen. Data for the rad50 strain (AID 155).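 Note: 0% = growth of vehicle-only cultures of the same strain.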 The conditions noted are these: S. cerevisiae rad50 strain growth inhibition; at 50.0 µM; hits give high values. The procedure, abridged: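 Vehicle-treated cultures provide the reference for the growth inhibition reported for compound-exposed, repair-deficient yeast.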
For `CC1CCN(CCOC(=O)C(c2ccccc2)C2C=CCCC2)C1C` (stereo not given), the growth inhibition is 81.1% (active).
On to `CC(CCCN(C)Cc1ccccc1)Nc1ccnc2cc(Cl)ccc12` (stereo not given), for which the growth inhibition is 99% (active).
The same measure, in the same setting: under `O=C(/C(Cl)=N/O)c1ccccc1` stands 98.8% (active); under `CN(C)C1C[C@@H](O[Si](C)(C)C(C)(C)C)C=C1S(=O)(=O)c1ccccc1` (stereo not given in full), 44.8%; under `Nc1nnc(Cc2ccc(Br)cc2)o1`, 21.3%.
In the case of `CSc1nc(C)cc(SCc2ccc(Cl)cc2Cl)n1`, the growth inhibition is -20.9%.
As to `CC[N](CC)[Ge]([CH2]C)[CH2]C.CC[N](CC)[Ge]([CH2]C)[CH2]C`, the growth inhibition was 57%.
The same measure, in the same setting: the figure for `Cc1c(-c2ccccc2)ccnc1/C=N/NC(=S)Nc1ccc(N(C)C)cc1` is 74.8% (active).
Turning to `Cc1cc(C)nc(NS(=O)(=O)c2ccc(Nc3c4ccccc4nc4c(C(=O)NC(CO)(CO)CO)cccc34)cc2)n1`, the growth inhibition was 81.8% (active).
`CCCC(CCC)NCCOC(=O)C(CC)c1ccccc1` (stereo not given): the growth inhibition was 88% (active).
Same read-out and setting: under `OCCc1ccc(-n2cnc3c(Nc4ccc(Cl)cc4)ncnc32)cc1` stands 47.2%.
The same measure, in the same setting: the figure for `Cc1cccc(N2C(=O)c3ccccc3C2(c2ccccc2)N2CCCCC2)c1` (stereo not given) is 65%; for `CCCCN(CCO)CCNc1ccc(C)c2sc3ccccc3c(=O)c12` it is 99.7% (active); for `Cc1ccc(C)c(C(=O)CCN)c1` it is 3.45%.
On the same count and under the same terms, under `O=C1C(C(O)(C(F)(F)Cl)C(F)(F)Cl)CCCC1C(O)(C(F)(F)Cl)C(F)(F)Cl` (stereo not given) stands 99.7% (active); under `CC(C)c1cc2c(cc1O)C(O)C1(O)CCCC(C)(C)[C@H]1CC2` (stereo not given in full), 91.4% (active).
On to `CN(C)[C@@H]1C(=O)C(C(=O)NCNc2nc3n[nH]nc3c(=O)[nH]2)=C(O)[C@@]2(O)C(=O)C3=C(O)c4c(O)cccc4[C@@](C)(O)[C@H]3C[C@@H]12`, for which the growth inhibition is -5.65%.
Take `CCOC(=O)c1csc(=S)[nH]1`: the growth inhibition was 76.8% (active).
For the compound `CC(=O)[O-].O=C(N/N=C/c1ccccc1[O-])c1ccccc1.[Zn+2]`, the growth inhibition is -2.05%.
As to `Clc1ccc(C(CCOc2ccccc2Br)Cn2ccnc2)c(Cl)c1` (stereo not given), the growth inhibition is 99.7% (active).
For the compound `CCCC(C)C/C(C)=C\C(C)(C)C1CC(=O)N(CC)C1=O` (stereo not given), the growth inhibition is 20.3%.
Turning to `CSC(SC)=C1C(=O)NC(Cc2ccccc2)C1=O` (stereo not given), the growth inhibition was 80.1% (active).
Take `CCCCCCSc1nc2ccc(N=Cc3ccccc3O)cc2s1`: the growth inhibition is 81.8% (active).
With `Cc1cc(C(=O)O)c(C)c2c1sc1ccccc12`, the growth inhibition is 76.8% (active).
On the same count and under the same terms, under `O=C(Nc1ccc(Cl)cc1)Nc1nnc2nc(C(C(=O)/C=C/c3ccccc3)c3nc4nnc(NC(=O)Nc5ccc(Cl)cc5)n4[nH]c3=O)c(=O)[nH]n12` stands 48.5%.
Same read-out and setting: the figure for `O=c1c(SSc2coc3ccccc3c2=O)coc2ccccc12` is 94.4% (active); for `C[n+]1c(/C=C/c2ccc(N3CCCC3)cc2)sc2ccccc21` it is 98.6% (active).
For the compound `CCC(C(c1ccc(Cl)cc1)c1ccc(Cl)c(Cl)c1)[N+](=O)[O-]` (stereo not given), the growth inhibition was 8.3%.
Consider `O=C1OC(C2OC(=O)C(=O)C2C(=O)c2ccc([N+](=O)[O-])cc2)C(C(=O)c2ccc([N+](=O)[O-])cc2)C1=O` (stereo not given), for which the growth inhibition is 91.6% (active).
For the compound `O=[N+]([O-])c1ccc(O)c(C2CCCCC2)c1`, the growth inhibition is 99.5% (active).
The same measure, in the same setting: under `O=C1c2ccccc2C(=O)N1/N=C\c1ccccc1[N+](=O)[O-]` stands 89% (active); under `CC(C)(C)C(=O)CC(=O)C(F)(F)C(F)(F)C(F)(F)F.CC(C)(C)C(=O)CC(=O)C(F)(F)C(F)(F)C(F)(F)F.CC(C)(C)C(=O)CC(=O)C(F)(F)C(F)(F)C(F)(F)F.[Gd]`, 89.3% (active).
For `Oc1ccc(N=Nc2ccccc2)cc1`, the growth inhibition is 98.5% (active).
The same measure, in the same setting: under `Cc1cc(NC(=S)SCc2ccc(F)cc2)ccc1Br` stands 90.7% (active).
Same read-out and setting: the figure for `OC(CN1CCc2ccccc2C1)c1ccc2ccccc2c1` (stereo not given) is 86.5% (active); for `O=C1C=C/C(=C(/c2ccc(O)c(O)c2)c2ccccc2S(=O)(=O)O)C=C1O` it is 11.8%.
As to `Cc1cc(N)c2cc(NC(=O)Nc3ccc4nc(C)cc(N)c4c3)ccc2n1`, the growth inhibition is 99% (active).
As to `CC(=O)N/N=C1/CC[C@@]2(C)C(=CC[C@H]3C4CCC(C(C)CCCC(C)C)[C@@]4(C)CCC32)C1(C)C` (stereo not given in full), the growth inhibition is 31.6%.
As for `Cc1ncn(-c2ccccc2O)c1C`, the growth inhibition is -10.3%.
Turning to `Oc1ccc(-c2nnc(-c3ccccc3)nn2)cc1`, the growth inhibition was 56.4%.

The next assay can be described thus: NCI Yeast Anticancer Drug Screen. Data for the mec2-1 strain (AID 157). The following applies: S. cerevisiae mec2-1 strain, at 5.0 µM (retest, dose inferred, filed as 0.5), hits give high values. The procedure, abridged: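 Each compound was tested on mec2-1 yeast, a strain altered in DNA damage repair or cell cycle control. Growth inhibition is reported relative to vehicle.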
Consider `CC1CCN(CCOC(=O)C(c2ccccc2)C2C=CCCC2)C1C` (stereo not given), for which the growth inhibition was 45%.
Consider `CC(CCCN(C)Cc1ccccc1)Nc1ccnc2cc(Cl)ccc12` (stereo not given), for which the growth inhibition was 53%.
Still for that read-out and setting: the figure for `O=C(/C(Cl)=N/O)c1ccccc1` is 47%.
Still for that read-out and setting: the figure for `CN(C)C1C[C@@H](O[Si](C)(C)C(C)(C)C)C=C1S(=O)(=O)c1ccccc1` (stereo not given in full) is -4%; for `Nc1nnc(Cc2ccc(Br)cc2)o1` it is 1%.
Same read-out and setting: the figure for `CSc1nc(C)cc(SCc2ccc(Cl)cc2Cl)n1` is -3%; for `CC[N](CC)[Ge]([CH2]C)[CH2]C.CC[N](CC)[Ge]([CH2]C)[CH2]C` it is 21%; for `Cc1c(-c2ccccc2)ccnc1/C=N/NC(=S)Nc1ccc(N(C)C)cc1` it is 38%.
Turning to `Cc1cc(C)nc(NS(=O)(=O)c2ccc(Nc3c4ccccc4nc4c(C(=O)NC(CO)(CO)CO)cccc34)cc2)n1`, the growth inhibition is 4%.
As to `CCCC(CCC)NCCOC(=O)C(CC)c1ccccc1` (stereo not given), the growth inhibition is -5%.
Consider `OCCc1ccc(-n2cnc3c(Nc4ccc(Cl)cc4)ncnc32)cc1`, for which the growth inhibition is -4%.
Regarding `Cc1cccc(N2C(=O)c3ccccc3C2(c2ccccc2)N2CCCCC2)c1` (stereo not given), the growth inhibition is 0%.
As to `CCCCN(CCO)CCNc1ccc(C)c2sc3ccccc3c(=O)c12`, the growth inhibition is 14%.
The same measure, in the same setting: the figure for `Cc1ccc(C)c(C(=O)CCN)c1` is 1%.
As for `O=C1C(C(O)(C(F)(F)Cl)C(F)(F)Cl)CCCC1C(O)(C(F)(F)Cl)C(F)(F)Cl` (stereo not given), the growth inhibition is 97% (active).
The same measure, in the same setting: the figure for `CC(C)c1cc2c(cc1O)C(O)C1(O)CCCC(C)(C)[C@H]1CC2` (stereo not given in full) is -1%; for `CN(C)[C@@H]1C(=O)C(C(=O)NCNc2nc3n[nH]nc3c(=O)[nH]2)=C(O)[C@@]2(O)C(=O)C3=C(O)c4c(O)cccc4[C@@](C)(O)[C@H]3C[C@@H]12` it is -4%; for `CCOC(=O)c1csc(=S)[nH]1` it is 2%.
Still for that read-out and setting: under `CC(=O)[O-].O=C(N/N=C/c1ccccc1[O-])c1ccccc1.[Zn+2]` stands 6%; under `Clc1ccc(C(CCOc2ccccc2Br)Cn2ccnc2)c(Cl)c1` (stereo not given), 75% (active).
The same measure, in the same setting: the figure for `CCCC(C)C/C(C)=C\C(C)(C)C1CC(=O)N(CC)C1=O` (stereo not given) is -1%; for `CSC(SC)=C1C(=O)NC(Cc2ccccc2)C1=O` (stereo not given) it is 1%.
Consider `CCCCCCSc1nc2ccc(N=Cc3ccccc3O)cc2s1`, for which the growth inhibition is 83% (active).
Same read-out and setting: the figure for `Cc1cc(C(=O)O)c(C)c2c1sc1ccccc12` is 3%; for `O=C(Nc1ccc(Cl)cc1)Nc1nnc2nc(C(C(=O)/C=C/c3ccccc3)c3nc4nnc(NC(=O)Nc5ccc(Cl)cc5)n4[nH]c3=O)c(=O)[nH]n12` it is -7%.
The same measure, in the same setting: the figure for `O=c1c(SSc2coc3ccccc3c2=O)coc2ccccc12` is 27%; for `C[n+]1c(/C=C/c2ccc(N3CCCC3)cc2)sc2ccccc21` it is 37%.
Take `CCC(C(c1ccc(Cl)cc1)c1ccc(Cl)c(Cl)c1)[N+](=O)[O-]` (stereo not given): the growth inhibition was 0%.
In the case of `O=C1OC(C2OC(=O)C(=O)C2C(=O)c2ccc([N+](=O)[O-])cc2)C(C(=O)c2ccc([N+](=O)[O-])cc2)C1=O` (stereo not given), the growth inhibition was 14%.
The same measure, in the same setting: under `O=[N+]([O-])c1ccc(O)c(C2CCCCC2)c1` stands 67%; under `O=C1c2ccccc2C(=O)N1/N=C\c1ccccc1[N+](=O)[O-]`, -2%; under `CC(C)(C)C(=O)CC(=O)C(F)(F)C(F)(F)C(F)(F)F.CC(C)(C)C(=O)CC(=O)C(F)(F)C(F)(F)C(F)(F)F.CC(C)(C)C(=O)CC(=O)C(F)(F)C(F)(F)C(F)(F)F.[Gd]`, -9%.
Same read-out and setting: under `Oc1ccc(N=Nc2ccccc2)cc1` stands 5%.
`Cc1cc(NC(=S)SCc2ccc(F)cc2)ccc1Br`: the growth inhibition is 32%.
Same read-out and setting: under `OC(CN1CCc2ccccc2C1)c1ccc2ccccc2c1` (stereo not given) stands 18%; under `O=C1C=C/C(=C(/c2ccc(O)c(O)c2)c2ccccc2S(=O)(=O)O)C=C1O`, 2%.
Regarding `Cc1cc(N)c2cc(NC(=O)Nc3ccc4nc(C)cc(N)c4c3)ccc2n1`, the growth inhibition is 100% (active).
For the compound `CC(=O)N/N=C1/CC[C@@]2(C)C(=CC[C@H]3C4CCC(C(C)CCCC(C)C)[C@@]4(C)CCC32)C1(C)C` (stereo not given in full), the growth inhibition was -14%.
The same measure, in the same setting: the figure for `Cc1ncn(-c2ccccc2O)c1C` is -8%; for `Oc1ccc(-c2nnc(-c3ccccc3)nn2)cc1` it is -48%.

The values are drawn from PubChem BioAssay (NCI).
